This passage reports inhibition results from ChEMBL document CHEMBL1961873, “Compounds: GSK PKIS; Assays: Nanosyn kinase panel” (2012).

Several values for one entry are separate records, joined by “and”; a condition that tells them apart may be missing. Identical values can stand only once.

The target in experiment [1] is Platelet-derived growth factor receptor beta (Homo sapiens) (UniProt P09619). To be noted: at 1 µM.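 Also: each value is a mean percent inhibition.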
The target of experiment [2] is Tyrosine-protein kinase FRK (Homo sapiens) (UniProt P42685). To be noted: at 0.1 µM.
Experiment [3] shares this target. To be noted: at 1 µM.
For experiment [4], the target named is Protein-tyrosine kinase 2-beta (Homo sapiens) (UniProt Q14289). To be noted: at 0.1 µM.
Experiment [5] has the same target. To be noted: at 1 µM.
The target of experiment [6] is Proto-oncogene tyrosine-protein kinase receptor Ret (Homo sapiens) (UniProt P07949). To be noted: at 0.1 µM.
Experiment [7] has the same target. To be noted: at 1 µM.
The subject of experiment [8] is Proto-oncogene tyrosine-protein kinase receptor Ret (Homo sapiens), P07949 [V804L]. To be noted: at 0.1 µM.
The test system is the same in experiment [9]. To be noted: at 1 µM.
Experiment [10] deals with Proto-oncogene tyrosine-protein kinase receptor Ret (Homo sapiens), P07949 [Y791F]. The conditions noted are these: at 0.1 µM.
Proto-oncogene tyrosine-protein kinase receptor Ret (Homo sapiens), P07949 [Y791F], sequence (P07949 whole entry Y791F): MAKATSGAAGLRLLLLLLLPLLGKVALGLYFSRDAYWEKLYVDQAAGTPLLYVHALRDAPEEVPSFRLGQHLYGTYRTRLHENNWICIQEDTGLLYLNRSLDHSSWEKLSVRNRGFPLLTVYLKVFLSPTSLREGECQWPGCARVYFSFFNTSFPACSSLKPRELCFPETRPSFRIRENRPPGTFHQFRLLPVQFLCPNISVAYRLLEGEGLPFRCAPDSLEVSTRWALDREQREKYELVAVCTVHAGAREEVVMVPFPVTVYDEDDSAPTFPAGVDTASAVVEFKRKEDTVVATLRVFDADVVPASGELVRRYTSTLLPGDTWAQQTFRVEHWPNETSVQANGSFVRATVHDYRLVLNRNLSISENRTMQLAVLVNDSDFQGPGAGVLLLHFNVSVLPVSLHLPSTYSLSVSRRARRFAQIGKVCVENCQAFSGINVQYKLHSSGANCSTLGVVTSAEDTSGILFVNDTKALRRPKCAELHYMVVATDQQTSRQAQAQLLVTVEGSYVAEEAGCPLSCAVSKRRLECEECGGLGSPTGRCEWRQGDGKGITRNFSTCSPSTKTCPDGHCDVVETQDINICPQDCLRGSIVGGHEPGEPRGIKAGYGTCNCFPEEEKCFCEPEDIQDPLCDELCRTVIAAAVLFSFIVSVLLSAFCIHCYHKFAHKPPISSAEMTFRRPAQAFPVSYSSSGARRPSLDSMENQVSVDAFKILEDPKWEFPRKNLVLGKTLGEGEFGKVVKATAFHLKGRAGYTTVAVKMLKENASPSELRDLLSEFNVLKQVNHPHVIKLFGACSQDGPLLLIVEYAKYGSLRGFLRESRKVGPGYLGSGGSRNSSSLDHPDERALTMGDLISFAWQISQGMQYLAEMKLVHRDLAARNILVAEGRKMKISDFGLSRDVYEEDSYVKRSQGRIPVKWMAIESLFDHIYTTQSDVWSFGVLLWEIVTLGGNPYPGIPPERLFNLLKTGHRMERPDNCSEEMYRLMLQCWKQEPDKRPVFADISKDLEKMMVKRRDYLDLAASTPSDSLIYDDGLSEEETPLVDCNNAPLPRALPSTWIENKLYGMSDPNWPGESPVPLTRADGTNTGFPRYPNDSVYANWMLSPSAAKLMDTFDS

Protein-tyrosine kinase 2-beta (Homo sapiens), sequence (Q14289 whole entry, looked up): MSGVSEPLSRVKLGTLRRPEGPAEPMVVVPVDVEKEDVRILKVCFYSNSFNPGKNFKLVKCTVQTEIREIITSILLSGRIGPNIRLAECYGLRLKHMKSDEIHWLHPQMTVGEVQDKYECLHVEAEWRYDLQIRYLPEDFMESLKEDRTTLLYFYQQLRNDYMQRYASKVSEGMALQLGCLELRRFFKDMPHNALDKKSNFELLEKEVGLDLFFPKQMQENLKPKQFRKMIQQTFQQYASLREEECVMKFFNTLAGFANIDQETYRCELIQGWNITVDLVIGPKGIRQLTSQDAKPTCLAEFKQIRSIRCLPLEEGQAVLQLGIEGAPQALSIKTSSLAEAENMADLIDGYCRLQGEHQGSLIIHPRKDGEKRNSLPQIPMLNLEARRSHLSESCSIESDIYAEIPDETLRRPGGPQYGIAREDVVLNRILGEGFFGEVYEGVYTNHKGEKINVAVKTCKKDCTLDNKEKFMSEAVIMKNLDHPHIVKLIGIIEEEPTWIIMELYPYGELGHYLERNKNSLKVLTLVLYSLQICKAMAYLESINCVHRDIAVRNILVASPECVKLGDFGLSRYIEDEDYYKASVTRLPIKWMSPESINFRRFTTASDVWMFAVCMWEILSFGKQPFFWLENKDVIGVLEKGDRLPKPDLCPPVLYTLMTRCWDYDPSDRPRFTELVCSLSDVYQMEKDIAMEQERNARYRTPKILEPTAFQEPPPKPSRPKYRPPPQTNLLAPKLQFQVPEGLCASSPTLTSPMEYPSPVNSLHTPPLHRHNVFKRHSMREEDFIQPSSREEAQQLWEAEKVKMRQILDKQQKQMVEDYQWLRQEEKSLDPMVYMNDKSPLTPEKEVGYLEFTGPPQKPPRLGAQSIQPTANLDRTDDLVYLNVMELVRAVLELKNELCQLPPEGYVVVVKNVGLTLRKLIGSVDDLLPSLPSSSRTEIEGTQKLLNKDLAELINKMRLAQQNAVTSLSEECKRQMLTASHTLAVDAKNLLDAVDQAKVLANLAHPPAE
Platelet-derived growth factor receptor beta (Homo sapiens), sequence (P09619 whole entry): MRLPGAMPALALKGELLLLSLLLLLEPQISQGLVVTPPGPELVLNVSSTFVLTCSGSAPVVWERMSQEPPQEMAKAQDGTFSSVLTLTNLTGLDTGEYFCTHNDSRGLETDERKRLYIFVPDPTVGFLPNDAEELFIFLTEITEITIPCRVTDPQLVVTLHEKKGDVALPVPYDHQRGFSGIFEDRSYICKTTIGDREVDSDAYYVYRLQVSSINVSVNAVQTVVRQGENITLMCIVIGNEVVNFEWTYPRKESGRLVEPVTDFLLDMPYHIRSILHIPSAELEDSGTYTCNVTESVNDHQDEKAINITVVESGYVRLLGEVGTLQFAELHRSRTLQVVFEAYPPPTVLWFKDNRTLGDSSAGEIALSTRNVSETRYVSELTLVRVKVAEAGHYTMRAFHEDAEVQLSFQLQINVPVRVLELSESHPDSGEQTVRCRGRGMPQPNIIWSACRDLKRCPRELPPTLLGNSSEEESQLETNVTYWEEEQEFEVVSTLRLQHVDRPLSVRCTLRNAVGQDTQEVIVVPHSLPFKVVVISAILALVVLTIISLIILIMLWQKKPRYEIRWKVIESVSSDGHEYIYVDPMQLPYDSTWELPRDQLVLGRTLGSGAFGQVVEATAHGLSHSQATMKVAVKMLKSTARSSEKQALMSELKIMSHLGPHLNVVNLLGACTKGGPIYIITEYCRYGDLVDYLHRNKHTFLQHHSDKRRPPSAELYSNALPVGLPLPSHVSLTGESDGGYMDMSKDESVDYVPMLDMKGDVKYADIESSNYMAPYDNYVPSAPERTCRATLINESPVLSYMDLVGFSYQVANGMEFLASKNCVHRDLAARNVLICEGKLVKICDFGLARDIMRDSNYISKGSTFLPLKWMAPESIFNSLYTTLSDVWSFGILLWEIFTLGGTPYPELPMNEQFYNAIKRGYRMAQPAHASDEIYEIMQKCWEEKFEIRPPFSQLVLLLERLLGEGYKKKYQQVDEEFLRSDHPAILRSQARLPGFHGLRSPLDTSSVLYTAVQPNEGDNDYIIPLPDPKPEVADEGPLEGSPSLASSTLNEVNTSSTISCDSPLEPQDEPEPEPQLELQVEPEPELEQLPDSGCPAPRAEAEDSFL
Proto-oncogene tyrosine-protein kinase receptor Ret (Homo sapiens), P07949 [V804L], sequence (P07949 whole entry V804L): as the sequence (P07949 whole entry Y791F) above, with F791Y, V804L counted along it
Tyrosine-protein kinase FRK (Homo sapiens), sequence (P42685 whole entry): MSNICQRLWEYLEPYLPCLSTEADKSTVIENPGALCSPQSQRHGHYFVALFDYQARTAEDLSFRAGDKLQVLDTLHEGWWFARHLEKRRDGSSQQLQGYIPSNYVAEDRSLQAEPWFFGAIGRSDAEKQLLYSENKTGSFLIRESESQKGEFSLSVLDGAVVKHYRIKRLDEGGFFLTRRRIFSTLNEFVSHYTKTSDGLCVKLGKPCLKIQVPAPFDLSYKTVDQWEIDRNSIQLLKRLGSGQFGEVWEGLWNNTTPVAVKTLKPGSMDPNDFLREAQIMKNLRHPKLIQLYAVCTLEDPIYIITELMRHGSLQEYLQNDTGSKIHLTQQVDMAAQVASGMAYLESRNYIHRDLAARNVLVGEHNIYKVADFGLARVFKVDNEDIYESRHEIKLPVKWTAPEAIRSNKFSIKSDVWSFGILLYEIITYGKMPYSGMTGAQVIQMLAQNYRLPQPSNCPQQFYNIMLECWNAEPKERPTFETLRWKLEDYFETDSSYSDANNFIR
Proto-oncogene tyrosine-protein kinase receptor Ret (Homo sapiens), sequence (P07949 whole entry): as the sequence (P07949 whole entry Y791F) above, with F791Y counted along it

With `Cn1c(-c2nonc2N)nc2cnccc21`, the inhibition (commonly the relative decrease from the control value, in per cent) in experiment [1] was found to be 6.81%; in experiment [2], 0.98%; in experiment [3], 1.06%; in [4], 8.49%; in [5], 4.49%; in experiment [6] it was 2.99%. Besides, the inhibition was determined as 4.58% in experiment [7], 2.88% in experiment [8], 1.31% in experiment [9] and 3.98% in experiment [10].

For `CCCNc1cccc(-n2ncc3c(N/N=C/c4ccncc4)ncnc32)c1`, the inhibition was 78.8% in [1]; 0.57% in [2]; 3.14% in [3]; 2.47% in experiment [4]; 12.2% in experiment [5]; 15% in experiment [6]. For the same molecule, the inhibition in experiment [7] was 54.7%; in [8], 7.89%; in [9] it was 40.7%; in experiment [10] it was 16.4%.

With `NS(=O)(=O)c1ccc(N/N=C2\C(=O)Nc3cccc(CCc4ccncc4)c32)cc1`, the inhibition is 58.5% in experiment [1]; -0.74% in [2]; -0.31% in [3]; 4.23% in experiment [4]; 20.1% in experiment [5]; 21.6% in experiment [6]. Also, the inhibition came out at 43.4% in experiment [7], 38.5% in [8], 43.6% in experiment [9] and 18.8% in [10].

For `CCS(=O)(=O)c1ccc(OC)c(Nc2ncc(-c3cccc(C(C)=O)c3)o2)c1`, the inhibition was determined as 84.3% in experiment [1]; 3.25% in [2]; 14.2% in [3]; 5.43% in [4]; 8.24% in [5]; 7.26% in experiment [6]. In addition, the inhibition worked out at 33.6% in experiment [7], 5.03% in experiment [8], 28.8% in experiment [9] and 6.91% in [10].

Turning to `Fc1ccc(Nc2nccc(-c3c(-c4ccc(C(F)(F)F)cc4)nn4ncccc34)n2)cc1F`, the inhibition in experiment [1] was 3.62%; in experiment [2], 0.45%; in [3], 0.39%; in experiment [4], 4.12%; in experiment [5] it was 9.36%; in experiment [6] it was 4%. In addition, the inhibition in [7] was 6.84%; in [8] it was 1.24%; in [9] it was -1.13%; in [10] it was 5.34%.

With `CC1(C)CC(n2cnc(-c3ccc(F)cc3)c2-c2ccnc(N)n2)CC(C)(C)N1`, the inhibition in experiment [1] is 5.35%; in [2], 0.92%; in [3], 1.66%; in experiment [4], 4.26%; in experiment [5], 3.23%; in [6], -0.92%. Besides, the inhibition is -0.44% in experiment [7], 2.21% in [8], 2.81% in experiment [9] and 1.42% in experiment [10].

As to `COc1cccc(Nc2nccc(-c3cnn4ncccc34)n2)c1`, the inhibition worked out at 70% in experiment [1]; 0.08% in experiment [2]; 4.45% in experiment [3]; 28.5% in experiment [4]; 86.6% in [5]; 1.21% in [6]. Also, the inhibition came to 17.1% in experiment [7], 3.16% in [8], 22.6% in [9] and 2.74% in experiment [10].

Turning to `CN(c1ccc(NC(=O)NCCN2CCOCC2)cc1)c1ccnc(Nc2ccc(CS(C)(=O)=O)cc2)n1`, the inhibition in experiment [1] was 77.1%; in experiment [2], 1.69%; in experiment [3], 0.89%; in [4], 11.2%; in [5], 57.8%; in experiment [6] it was 16.5%. For the same molecule, the inhibition was 58.5% in [7], 13.2% in experiment [8], 48.9% in experiment [9] and 29.1% in experiment [10].

Consider `COc1ccc(-c2nn3ncccc3c2-c2ccnc(Nc3ccc(F)c(F)c3)n2)cc1`, for which the inhibition in experiment [1] is 15.3%; in experiment [2] it was 0.7%; in experiment [3], 2.26%; in experiment [4], 6.54%; in experiment [5] it was 17.9%; in experiment [6], 4.85%. Moreover, the inhibition came to 18.1% in [7], 16.2% in experiment [8], 15.8% in [9] and 9.34% in [10].

Regarding `FC(F)(F)CNc1nccc(-c2cnn3ncccc23)n1`, the inhibition is 3.09% in experiment [1]; 1.82% in [2]; 1.72% in experiment [3]; -0.29% in experiment [4]; 2.94% in experiment [5]; 3.97% in [6]. The inhibition is 2.84% in experiment [7], 1.22% in experiment [8], 3.68% in experiment [9] and 1.04% in [10].

Regarding `NS(=O)(=O)c1ccc(N/N=C2\C(=O)Nc3ccc(C(=O)NCc4ccncc4)cc32)cc1`, the inhibition amounted to 85.3% in [1]; 1.15% in [2]; 0.41% in experiment [3]; 3.79% in experiment [4]; 8.61% in experiment [5]; 11.1% in experiment [6]. Moreover, the inhibition in experiment [7] stood at 49.3%; in [8] it was 31.4%; in experiment [9], 75.2%; in experiment [10], 10.6%.

On to `CNC(=O)c1sc(-n2cnc3cc(OC)c(OC)cc32)cc1OCc1ccccc1C(F)(F)F`, for which the inhibition in [1] was 44.2%; in experiment [2] it was 1.48%; in [3], 3.75%; in experiment [4], -3.85%; in experiment [5], 0.13%; in experiment [6] it was 1.78%. In addition, the inhibition is 9.67% in experiment [7], 6.14% in experiment [8], 11.4% in [9] and 8.02% in experiment [10].

As to `Nc1nonc1-c1nc2cnccc2n1C1CC1`, the inhibition in [1] was 26.9% and 22.4%; in [2] it was 3.06% and 1.01%; in experiment [3] it was 1.87% and 3.49%; in experiment [4], 9.52% and 11.2%; in experiment [5] it was 8.23% and 11.7%; in [6], 4.13% and 4.16%. Further, the inhibition in experiment [7] was 10.6% and 0.77%; in experiment [8], 4.79% and 3.57%; in experiment [9], 9.45% and 6.56%; in [10] it was 6.44% and 5.27%.

As to `CCN1CCC(C(=O)Nc2n[nH]c3nnc(-c4cccc(F)c4F)cc23)CC1`, the inhibition in experiment [1] is 4.95%; in experiment [2] it was 0.31%; in experiment [3] it was 1.25%; in experiment [4] it was -2.3%; in [5] it was 1.39%; in [6], 2.54%. The inhibition is -1.84% in [7], 4.84% in experiment [8], 8.91% in experiment [9] and 3.29% in experiment [10].

Turning to `CN1CCN(Cc2ccc(-c3cc4ncnc(Nc5ccc(OCc6cccc(F)c6)c(Cl)c5)c4s3)o2)CC1`, the inhibition in experiment [1] is 6.41% and 13%; in experiment [2], 2.16% and 3.11%; in experiment [3] it was 3.13% and 4.91%; in [4], 8.63% and 10.6%; in [5], 8.03% and 19.6%; in [6], 6.83% and 5.69%. The inhibition in experiment [7] is 13.4% and 14.8%; in experiment [8] it was 3.67% and 4.61%; in experiment [9], 5.81% and 10.9%; in experiment [10] it was 4.88% and 3.59%.
